The text below walks through data of PubChem BioAssay.

A short description of test [1]: small molecules captured by biotinylated probe aFSTL3 – biochemical, small-molecule microarray, fluorescence 635/667, stem cell growth factor project, primary screen (AID 1064).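 Note: measures binding of the biotinylated anti-FSTL3 antibody to printed compounds.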 Conditions: higher = more signal.
Test [2] in a line: binders from COS7 lysate, DM2A8 probe, primary screen, torsin A project, cell lysate, small-molecule microarray, fluorescence 635/667 (AID 1065). Conditions: higher = more signal, COS7 lysate expressing mutant human TOR1A.
Test [3] is described as follows: small molecules captured by biotinylated probe aFGF2 – biochemical, small-molecule microarray, fluorescence 635/667, stem cell growth factor project, primary screen (AID 1067).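 Note: measures binding of biotinylated aFGF2 protein to printed compounds on slides; z-score merges feature fluorescence and signal-to-noise across triplicate slides.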 Particulars: higher = more signal.
The nature of test [4]: small molecules captured by biotinylated probe aFGF10 – biochemical, small-molecule microarray, fluorescence 635/667, stem cell growth factor project, primary screen (AID 1071).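 Note: score merges 667 nm spot intensity and signal to noise from triplicate slides.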 Conditions: higher = more signal.
Test [5] addresses Neurogenic locus notch homolog protein 2 (Homo sapiens) (UniProt Q04721). As to the kind of experiment: small molecules binding Notch2 protein – biochemical, small-molecule microarray, 635 nm fluorescence, stem cell growth factors, primary screen (AID 1073). Particulars: higher = more signal.
Test [6] addresses Pro-neuregulin-1, membrane-bound isoform (Homo sapiens) (UniProt Q02297). As to the kind of experiment: small molecules binding neuregulin-1 protein – biochemical, small-molecule microarray, fluorescence 635/667, psychiatric disease protein project, primary screen (AID 1075).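 Note: score combines 667 nm spot fluorescence with signal to noise.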 Particulars: NRG1 binding, 635 nm fluorescence, higher = more signal.
Test [7] relates to Neuregulin-1 EGF-like domain. As to the kind of experiment: small molecules binding NRG1 EGF domain – biochemical, small-molecule microarray, 635 nm fluorescence, primary screen (AID 1081).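 Note: binding of the protein to compounds printed on small-molecule microarray slides.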 Conditions: higher = more signal.
Test [8] is described as follows: FRG1 expression reporter modulators in myotubes – cell-based, C2C12 myotubes, firefly/Renilla luciferase, luminescence, FRG1 inhibition for FSHD, primary screen (AID 1084). Particulars: FRG1 promoter luciferase, higher = more signal, called active from +8 up or from −8 down.
Test [9] in a line: small molecules captured by biotinylated probe aFST – biochemical, small-molecule microarray, fluorescence 635/667, stem cell growth factor project, primary screen (AID 1086).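 Note: score merges 667 nm fluorescence with signal-to-noise of each printed compound spot.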 Particulars: higher = more signal.
The nature of test [10]: binders of probe aHhip on microarray, primary screen, stem cell growth factor project, biochemical, small-molecule microarray, fluorescence 635/667 (AID 1087).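 Note: score merges spot fluorescence at 667nm with spot signal to noise ratio.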 Particulars: higher = more signal.
Test [11] has as its system PRMT1 (protein arginine N-methyltransferase 1). The test can be described thus: small molecules binding arginine methyltransferase PRMT1 – biochemical, small-molecule microarray, 635 nm fluorescence, primary screen (AID 1088).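 Note: binding of Prmt1 protein to compounds spotted on small-molecule microarray slides.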 Particulars: higher = more signal.
Test [12] is described as follows: growth effects on S. cerevisiae YJM789 – YJM789 clinical isolate, OD600, 24 h, basal, primary screen (AID 1089).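 Note: growth of clinical yeast isolate S. cerevisiae YJM 789 seeded 1000 cells per well; test concentration not given here.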 Particulars: higher = more signal, called active from +8 up or from −8 down.
Test [13] in a line: S. pombe growth modifiers, basal conditions – strain 972, OD600, 24 h, no modulator, primary screen (AID 1090).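 Note: basal condition with compound alone and no growth modifier present; test concentration not given here.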 Particulars: S. pombe 972 growth, higher = more signal, called active from +8 up or from −8 down.
The nature of test [14]: budding yeast growth modifiers under rapamycin – strain BY4716, OD600, 96 h, primary screen (AID 1091). Note: test concentration not given here. Conditions: S. cerevisiae BY4716 + rapamycin, higher = more signal, called active from +8 up or from −8 down.
The target in test [15] is Torsin-1A-interacting protein 2 (Homo sapiens) (UniProt Q8NFQ8). The test can be described thus: small molecules binding lysate-expressed LULL1 – cell lysate, human LULL1 lysate, 635/667 nm fluorescence, primary screen (AID 1092).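 Note: probe is lysate of COS7 cells overexpressing human LULL1; score merges per-feature 667 nm fluorescence with signal-to-noise.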 Particulars: small-molecule microarray, hLULL1 lysate binding, 635 nm fluorescence; higher = more signal.
Sequence of Torsin-1A-interacting protein 2 (Homo sapiens) (Q8NFQ8 whole entry, looked up): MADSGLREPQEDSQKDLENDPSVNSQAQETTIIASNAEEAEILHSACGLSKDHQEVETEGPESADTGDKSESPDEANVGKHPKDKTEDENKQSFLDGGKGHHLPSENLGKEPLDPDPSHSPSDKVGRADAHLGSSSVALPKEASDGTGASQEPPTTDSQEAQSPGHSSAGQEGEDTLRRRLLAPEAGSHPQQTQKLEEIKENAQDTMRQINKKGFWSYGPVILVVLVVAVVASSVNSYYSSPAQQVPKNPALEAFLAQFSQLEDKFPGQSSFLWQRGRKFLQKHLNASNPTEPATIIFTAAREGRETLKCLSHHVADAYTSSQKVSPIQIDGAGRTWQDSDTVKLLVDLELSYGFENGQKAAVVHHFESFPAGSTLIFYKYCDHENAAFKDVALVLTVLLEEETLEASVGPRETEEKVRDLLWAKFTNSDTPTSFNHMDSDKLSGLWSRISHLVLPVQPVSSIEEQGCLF
A short description of test [16]: optical density change of DRC41 E. coli – strain DRC41, OD650, 24 h, E. coli filamentation project, primary screen (AID 1093).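 Note: MC1000 strain lacking acrAB efflux and sulA so SOS filamentation is blocked; test concentration not given here.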 Conditions: E. coli DRC41 growth, higher = more signal, called active from +8 up or from −8 down.
Test [17] can be described thus: probe aLefty2 binding to arrayed compounds – biochemical, biotinylated probe, 635/667 nm fluorescence, primary screen (AID 1094).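 Note: score merges spot fluorescence near 667 nm with spot signal-to-noise ratio.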 Particulars: small-molecule microarray, higher = more signal.
The test system of test [18] is Noggin (protein binding on small-molecule microarray). As to the kind of experiment: small molecules binding Noggin protein – biochemical, 635/667 nm fluorescence, primary screen (AID 1095).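 Note: score merges 667 nm feature fluorescence with signal to noise over triplicate slides.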 Particulars: 635 nm fluorescence, higher = more signal.
For test [19], the target named is Neurogenic locus notch homolog protein 3 (Homo sapiens) (UniProt Q9UM47). The test can be described thus: small molecules binding NOTCH3 protein – biochemical, 635/667 nm fluorescence, primary screen (AID 1096). Particulars: small-molecule microarray, 635 nm fluorescence, higher = more signal.
Sequence of Neurogenic locus notch homolog protein 3 (Homo sapiens) (Q9UM47 whole entry, looked up): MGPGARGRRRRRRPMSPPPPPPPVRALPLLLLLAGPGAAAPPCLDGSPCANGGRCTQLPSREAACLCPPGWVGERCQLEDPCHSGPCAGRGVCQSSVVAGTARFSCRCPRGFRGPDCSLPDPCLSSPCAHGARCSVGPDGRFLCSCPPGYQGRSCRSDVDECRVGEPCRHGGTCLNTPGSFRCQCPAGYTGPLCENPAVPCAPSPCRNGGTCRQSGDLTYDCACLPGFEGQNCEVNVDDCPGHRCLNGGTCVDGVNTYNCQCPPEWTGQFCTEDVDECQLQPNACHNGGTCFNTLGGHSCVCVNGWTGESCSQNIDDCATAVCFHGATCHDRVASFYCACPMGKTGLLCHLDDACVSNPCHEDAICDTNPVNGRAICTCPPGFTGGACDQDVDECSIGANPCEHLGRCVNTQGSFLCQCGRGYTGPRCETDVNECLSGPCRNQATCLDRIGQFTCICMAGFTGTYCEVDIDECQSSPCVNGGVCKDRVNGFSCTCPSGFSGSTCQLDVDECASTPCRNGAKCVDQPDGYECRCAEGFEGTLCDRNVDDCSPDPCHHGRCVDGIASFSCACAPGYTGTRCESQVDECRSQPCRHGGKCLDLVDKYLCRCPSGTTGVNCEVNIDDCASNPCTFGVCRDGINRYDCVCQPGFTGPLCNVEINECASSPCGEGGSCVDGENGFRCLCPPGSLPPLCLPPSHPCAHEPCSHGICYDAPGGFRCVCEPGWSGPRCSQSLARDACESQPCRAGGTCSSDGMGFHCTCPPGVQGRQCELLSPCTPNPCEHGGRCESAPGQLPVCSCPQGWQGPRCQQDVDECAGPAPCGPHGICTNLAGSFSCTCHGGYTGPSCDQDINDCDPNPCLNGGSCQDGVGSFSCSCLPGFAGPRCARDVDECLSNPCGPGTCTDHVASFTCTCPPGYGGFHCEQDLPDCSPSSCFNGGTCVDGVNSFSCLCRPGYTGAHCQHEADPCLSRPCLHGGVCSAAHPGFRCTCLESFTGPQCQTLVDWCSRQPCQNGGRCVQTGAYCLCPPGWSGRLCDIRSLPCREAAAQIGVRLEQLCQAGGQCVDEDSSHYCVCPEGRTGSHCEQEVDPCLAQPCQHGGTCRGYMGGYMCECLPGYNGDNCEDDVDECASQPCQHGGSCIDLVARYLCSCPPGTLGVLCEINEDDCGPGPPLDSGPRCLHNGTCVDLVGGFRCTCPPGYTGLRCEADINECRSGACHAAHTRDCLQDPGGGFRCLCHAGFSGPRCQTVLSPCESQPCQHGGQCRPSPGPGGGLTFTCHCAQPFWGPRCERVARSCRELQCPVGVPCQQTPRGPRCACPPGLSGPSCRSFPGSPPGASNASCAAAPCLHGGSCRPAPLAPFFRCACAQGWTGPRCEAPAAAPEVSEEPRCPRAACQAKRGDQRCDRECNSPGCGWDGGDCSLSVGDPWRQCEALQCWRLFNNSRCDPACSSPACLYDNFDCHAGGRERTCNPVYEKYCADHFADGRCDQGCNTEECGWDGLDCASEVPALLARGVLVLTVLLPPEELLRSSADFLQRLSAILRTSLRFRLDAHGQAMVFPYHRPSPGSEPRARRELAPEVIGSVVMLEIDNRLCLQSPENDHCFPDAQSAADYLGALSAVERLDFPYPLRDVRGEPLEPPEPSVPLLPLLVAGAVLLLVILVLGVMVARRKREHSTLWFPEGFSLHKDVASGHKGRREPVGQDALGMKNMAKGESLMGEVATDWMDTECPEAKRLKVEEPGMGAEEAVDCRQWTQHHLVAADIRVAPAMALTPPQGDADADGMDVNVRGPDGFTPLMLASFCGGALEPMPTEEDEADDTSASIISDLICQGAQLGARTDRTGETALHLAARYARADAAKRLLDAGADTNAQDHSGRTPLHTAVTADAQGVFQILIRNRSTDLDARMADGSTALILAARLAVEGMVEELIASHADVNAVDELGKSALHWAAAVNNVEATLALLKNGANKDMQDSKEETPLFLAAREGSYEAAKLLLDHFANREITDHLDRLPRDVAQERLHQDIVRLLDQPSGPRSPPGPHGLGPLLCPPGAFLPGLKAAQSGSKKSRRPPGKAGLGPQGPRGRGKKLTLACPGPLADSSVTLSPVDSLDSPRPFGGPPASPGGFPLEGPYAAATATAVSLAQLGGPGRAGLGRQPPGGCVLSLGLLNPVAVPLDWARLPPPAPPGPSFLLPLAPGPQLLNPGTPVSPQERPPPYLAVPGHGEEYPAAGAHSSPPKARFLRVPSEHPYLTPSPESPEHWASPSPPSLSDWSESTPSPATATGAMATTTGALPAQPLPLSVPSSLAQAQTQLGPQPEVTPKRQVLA
A short description of test [20]: probe aEGFR binding to arrayed compounds – biochemical, biotinylated probe, 635/667 nm fluorescence, primary screen (AID 1097).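 Note: probe is a biotinylated anti-EGFR antibody binding compounds printed on slides; score combines fluorescence near 667 nm and signal to noise of each spot.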 Conditions: small-molecule microarray, higher = more signal.

SMILES strings stand for the structures. Active and inactive are the calls of the source.

Sequence of Pro-neuregulin-1, membrane-bound isoform (Homo sapiens) (Q02297 whole entry, looked up, the tested form may be a part, canonical isoform): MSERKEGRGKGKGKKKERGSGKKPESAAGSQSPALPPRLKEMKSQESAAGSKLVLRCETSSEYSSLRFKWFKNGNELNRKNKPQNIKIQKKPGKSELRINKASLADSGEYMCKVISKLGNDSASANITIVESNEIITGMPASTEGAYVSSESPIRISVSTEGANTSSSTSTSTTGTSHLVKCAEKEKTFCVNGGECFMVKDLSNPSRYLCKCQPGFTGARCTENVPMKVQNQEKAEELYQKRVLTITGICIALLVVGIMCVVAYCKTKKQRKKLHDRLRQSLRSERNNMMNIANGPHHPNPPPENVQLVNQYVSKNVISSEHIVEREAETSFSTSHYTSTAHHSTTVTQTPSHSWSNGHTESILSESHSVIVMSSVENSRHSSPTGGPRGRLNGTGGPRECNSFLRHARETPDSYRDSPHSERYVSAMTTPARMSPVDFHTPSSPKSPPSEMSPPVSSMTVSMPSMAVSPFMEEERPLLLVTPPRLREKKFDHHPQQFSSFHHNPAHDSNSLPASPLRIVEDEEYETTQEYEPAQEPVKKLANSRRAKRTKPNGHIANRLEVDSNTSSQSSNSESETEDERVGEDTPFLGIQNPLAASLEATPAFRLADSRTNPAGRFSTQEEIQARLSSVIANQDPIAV

For the compound `Cc1ccc(S(=O)(=O)N2CC(C(=O)O)=CCC2c2ccccc2)cc1` (stereo not given), the composite z-score was 0.578 in [1]; -0.0007 in test [2]; -0.0128 in test [3]; 0.118 in test [4]; -0.0631 in [5]; -0.0288 in test [6]. Further, the composite z-score in test [7] is -0.11; in test [9] it was -0.513; in [10], -0.204; in test [11], 0.461; in [15], 2.89; in test [17] it was 0.431. In addition, the composite z-score is -1.22 in test [18], -0.231 in test [19] and 0.254 in [20]. The z-score in [8] was -1.03 (inactive); in test [12], -0.224 (inactive); in test [13], 1.29 (inactive); in test [14], -0.0893 (inactive); in test [16] it was -1.11 (inactive).
Consider `COC(=O)[C@@]1(Cc2ccc(OC)cc2)[C@H]2c3cc(C(=O)N4CCCC4)n(CCc4ccccn4)c3C[C@H]2CN1C(=O)c1ccccc1`, for which the composite z-score was 0.587 in test [1]; -0.0862 in test [2]; 0.233 in test [3]; 0.291 in test [4]; 1.42 in test [5]; 1.81 in test [6]. Besides, the composite z-score is 1.13 in test [7]; 0.462 in [9]; 0.251 in test [10]; -1.52 in test [11]; 3.62 in test [15]; 0.0363 in test [17]. Also, the composite z-score was -0.857 in test [18], -0.14 in [19] and -0.0122 in test [20]. The z-score is 3.33 (inactive) in [8]; 0.328 (inactive) in test [12]; 0.479 (inactive) in test [13]; 0.556 (inactive) in test [14]; -1.41 (inactive) in [16].
On to `C=CCOC(=O)[C@@H]1[C@H]2C(=O)O[C@H](c3ccccc3)[C@H](c3ccccc3)N2[C@H](c2ccc(OCCOC(=O)[C@H]3C[C@H]4C(=O)N[C@@H](Cc5ccccc5)C(=O)N4[C@H]3c3ccc(O)cc3)cc2)[C@@]12C(=O)Nc1ccc(I)cc12`, for which the composite z-score in [1] is -0.248; in test [2] it was 1.33; in test [3], -0.0939; in test [4], 0.459; in [5], 1.11; in test [6] it was 0.846. The composite z-score in [7] is 1.3; in [9], 0.248; in test [10], -0.0994; in test [11] it was 1.54; in test [15] it was 1.83; in test [17], -0.0879. The composite z-score in test [18] was 0.906; in test [19], 1.09; in test [20], 0.128. In addition, the z-score is 1.16 (inactive) in test [8]; 2.61 (inactive) in [12]; -1.76 (inactive) in test [13]; 0.88 (inactive) in test [14]; -1.96 (inactive) in test [16].
`COC(=O)[C@@]1(Cc2ccc(F)cc2)[C@H]2c3cc(C(=O)N(C)C)n(CCc4c[nH]c5ccc(OC)cc45)c3C[C@H]2CN1C(=O)c1ccccc1`: the composite z-score in [1] came to 1.1; in test [2] it was 1.29; in test [3], 0.181; in test [4], 0.175; in test [5], 1.37; in test [6], 0.88. The composite z-score in test [7] is 1.36; in test [9], 1.34; in test [10] it was 0.836; in test [11], 0.84; in [15], 3.17; in test [17], 0.809. Also, the composite z-score is -0.682 in test [18], 0.0599 in [19] and 0.341 in test [20]. Moreover, the z-score in test [8] was 1.59 (inactive); in [12] it was 0.12 (inactive); in test [13], -0.331 (inactive); in test [14], 0.342 (inactive); in [16], -1.47 (inactive).
Regarding `C=C(C)[C@@H]1CC=C(C(O)C2C=CC3C(=O)N(Cc4ccccc4)C(=O)C3N2n2cnnc2)CC1` (stereo not given in full), the composite z-score in test [1] was 0.29; in [2], 0.271; in [3], -0.0877; in [4], -0.215; in [5], -0.274; in test [6], 0.485. Moreover, the composite z-score in [7] is 0.703; in [9], 0.325; in test [10], 0.208; in test [11] it was -0.0461; in test [15], 1.3; in test [17], 0.0864. The values for the composite z-score in test [18], in test [19] and in test [20] were -0.305, -0.191 and -0.161, respectively. Moreover, the z-score in test [8] is 0.225 (inactive); in test [12], -0.542 (inactive); in [13], 0.312 (inactive); in test [14], 0.112 (inactive); in test [16], -0.0792 (inactive).
